Data on 68 compounds can be found in ChEMBL document CHEMBL4513216, “Probing the Open Global Health Chemical Diversity Library for Multistage-Active Starting Points for Next-Generation Antimalarials” (ACS Infect Dis, 2020).

About 2,100 (3.2%) of roughly 65,000 compounds showed an effect of 50% or more. The median lay at about -52%. The full list was thinned out, with strong results kept by preference.

The test concerns Plasmodium falciparum. Nature of the test: Screen against P. falciparum Asexual Blood Stage (ABS), at 5uM. Type of test: functional, Dd2. The conditions noted are these: tested at 5 uM.
For the compound `Cc1ccc(C(=O)N2CCC3(CCN3Cc3ccc(F)cc3)C2)cn1` (stereo not drawn), the INHIBITION was -74.2%. As to `CCN1CCOC(CNCc2ccccc2OCc2ccccn2)C1` (stereo not drawn), the INHIBITION is on record as 7.77%.

Turning to `CSCCCN1C[C@H](NC(=O)c2ccc(CO)cc2)[C@@H](C2CC2)C1`, the INHIBITION is recorded as 17.3%.

For the compound `O=C(c1c(F)cc(Br)cc1F)N1CCc2cnccc21`, the INHIBITION is recorded as -110%. In the case of `COCCO[C@H]1CCN(Cc2cccnc2)[C@H]1Cc1cccnc1`, the INHIBITION turned out to be 3.22%. The value for `NC(=O)NC(=O)CCSCc1coc(-c2ccc(F)cc2)n1` was -58.5%. In the case of `Cn1ncc2c1CCCC2NCc1cccc2c1OCCCO2` (stereo not drawn), the INHIBITION is listed as -48.9%.

Consider `C[C@@H]1CN(Cc2cc(C3CCCCC3)no2)CC[C@]1(C)O`, for which the INHIBITION is reported as -6.78%. As to `Cc1cc(S(=O)(=O)N2CCCN3CCCC3C2)ccc1F` (stereo not drawn), the INHIBITION came out at 69.1%. As for `CC(C)c1nnc(NC(=O)NCc2cccnc2NCCN(C)C)s1`, the figure is -89.9%; as for `CN(C)C1(CNC(=O)Cc2ccc(F)cc2)CCOCC1`, 0.427%; as for `Cc1ccc(-c2nn(C)c(C(=O)O)c2Br)cc1`, -38.6%. With `CCS(=O)(=O)N1CCC2(CCN(Cc3cccc(OC)c3)CC2)CC1`, the INHIBITION turned out to be 68.4%.

As for `Nc1nc2c(c(NC(Cn3cccn3)c3ccccc3)n1)CCNCC2` (stereo not drawn), the INHIBITION is reported as -40.8%.

Take `COc1nc2ccn(CCc3scnc3C)c(=O)c2cc1C#N`: the INHIBITION is -31.6%.

Take `CC(C)Oc1cccc(CN2CCC(C(C)N3CCOCC3)CC2)c1` (stereo not drawn): the INHIBITION is recorded as 55.8%.

As to `COCCC(=O)N1CCC2(COCc3cnc(N(C)C)nc32)C1` (stereo not drawn), the INHIBITION is -29%. For `O=C(NCCN1CCCC1)c1cc2c(s1)CCN2C(=O)c1ccccc1`, the INHIBITION is listed as -40.6%. Turning to `COc1ccccc1C1(CNc2ccc(C(=O)N(C)C)cn2)CC1`, the INHIBITION amounted to -70.8%.

For the compound `N#Cc1cn(C2CC2)c(=O)n(CC(O)c2ccc(F)cc2)c1=O` (stereo not drawn), the INHIBITION was determined as 44.7%. For the compound `O=C(c1cccnc1)N1CCCC1c1cc[nH]n1` (stereo not drawn), the INHIBITION is on record as -66.5%.

As to `CC(=O)N1[C@H](CN(C)C)C[C@@H]2CN(C(=O)c3occc3C)CC[C@@H]21`, the INHIBITION worked out at 55.3%.

As for `O=C(c1cnc2[nH]c(=O)[nH]c(=O)c2c1)N1CCCC1C1CCCCC1` (stereo not drawn), the INHIBITION is on record as 0.342%. On to `Cc1cnn(CCNCc2c(C)nn(Cc3ccccc3)c2C)c1`, for which the INHIBITION came to 34.2%. `CN(Cc1ccco1)[C@@H]1CN(Cc2cccs2)C[C@@H]2CCCO[C@@H]21`: the INHIBITION was 65.3%. For the compound `CNS(=O)(=O)c1cccc(C(C)NCc2ccc(C)c(C)c2)c1` (stereo not drawn), the INHIBITION was found to be 63.4%. The value for `Cn1ccnc1CN1CCC2(COCCN(Cc3ccsc3)C2)C1` (stereo not drawn) was 52%. `COc1cc(OC)nc(N2CCCC(c3nccn3CCN(C)C)C2)n1` (stereo not drawn): the INHIBITION is given as -23.1%. For the compound `CC(C)c1nc(CN2CCCC2Cn2cncn2)no1` (stereo not drawn), the INHIBITION is -59.5%.

`Cc1noc(C)c1CNCC1CCN(CC(O)c2ccccc2)CC1` (stereo not drawn): the INHIBITION is 43.4%. Turning to `Cc1ccc(-n2cccn2)cc1S(=O)(=O)N1C[C@H](C2CC2)[C@@H](N)C1`, the INHIBITION is reported as 41.6%.

Consider `NCC1Cc2cc(F)cc(-c3cnccn3)c2O1` (stereo not drawn), for which the INHIBITION is 19.1%.

For the compound `CS(=O)(=O)c1ccc(CN2C[C@@H]3CC[C@H]2CN(c2ncccn2)C3)cc1`, the INHIBITION was -136%.

As for `COc1cccc(CNCc2c(C(C)C)nn(C)c2N(C)C)c1`, the INHIBITION was -5.49%.

As for `NC(=O)c1cc2c(nc1Oc1cccc(CN3CCCC3)c1F)CCC2`, the INHIBITION was -10.3%. As for `O=C1C(N2CCOCC2)CCCN1Cc1cccc(C(F)(F)F)c1` (stereo not drawn), the INHIBITION was -61.2%. For the compound `CNc1ncc(CN(C)C(=O)CCc2[nH]nc3c2CCCC3)cn1`, the INHIBITION was -74.2%.

`Cc1cnc(CNC2CCc3nc(C(C)C)nn3C2)cn1` (stereo not drawn): the INHIBITION is -20.3%.

As for `Cc1nc(CN2CCCC(N(C)Cc3nccn3C)C2)no1` (stereo not drawn), the INHIBITION is -29.4%. Turning to `O=C1NCCCC12CCN(Cc1ccc(SC3CCCCC3)o1)C2` (stereo not drawn), the INHIBITION stood at 56.4%. As for `Cc1cc(C(=O)NC2CCc3c(ccc(=O)n3CCN(C)C)C2)no1` (stereo not drawn), the figure is -24%. For the compound `COc1ccc([C@@H]2CN(Cc3ccncc3)C[C@H]2N(C)C)cc1`, the INHIBITION was -36.3%. Regarding `CN(C)c1ncccc1CNS(=O)(=O)c1ccc(C(N)=O)cc1`, the INHIBITION was -34.2%. `Fc1ccc(C2(NCc3ccccc3)CCOCC2)cc1`: the INHIBITION stood at 64.2%. Consider `O=C(NCCN1CCC(c2cccs2)CC1)c1ccccc1C(F)(F)F`, for which the INHIBITION is given as 34.2%. The value for `Cn1cc(CN2CCc3ccc(=O)n(CC4CC4)c3CC2)cn1` was -67.9%; that for `Cn1nc(CN2CCC(c3ccncc3)CC2)c2c(Cl)cccc21` was -14.6%; that for `Cc1cnc(NCc2csc(C(C)C)n2)nc1-c1cnn(C)c1` was -52.9%. Consider `O=C1NC(c2cccnc2)=NC12CCN(CCCc1ccccc1)CC2`, for which the INHIBITION is -84.2%.

With `Cc1ccc2c(c1)OCCCC2NC1CCN(C)CC1` (stereo not drawn), the INHIBITION is given as 50.3%. As for `CC(Cc1ccco1)NC(=O)Nc1ccc(N(C)C)nc1` (stereo not drawn), the INHIBITION is -297%. As to `CCC1=NC(SCC(=O)c2ccccc2)c2cc(CC)sc2N1` (stereo not drawn), the INHIBITION is reported as -23.2%.

`O=C(O)c1cc2c(nc1-c1ccoc1)CCN(CC1CCOC1)CC2` (stereo not drawn): the INHIBITION is on record as -108%. Consider `O=C([C@H]1C[C@H]2OCC[C@H]2N(CC2CCOCC2)C1)N1CCCCO1`, for which the INHIBITION was -23.2%. As to `Cc1cc(C(=O)N2CCc3nc4sc(C)cc4c(=O)n3CC2)on1`, the INHIBITION is on record as -73.5%. As for `COCc1nc(C(=O)N2CCCC(n3ccnc3)C2)cs1` (stereo not drawn), the figure is -141%; as for `COCC(=O)N1CCc2ccccc2C12CCNCC2`, -52%. `CN(Cc1cccnc1)C1COC2(CCN(Cc3nccs3)CC2)C1` (stereo not drawn): the INHIBITION was -52.5%. For the compound `CSc1ncccc1C(=O)N1CCCC1c1ccc(C(=O)N(C)C)s1` (stereo not drawn), the INHIBITION is -53.6%. The value for `Cc1noc(C)c1CN1C(=O)[C@@H]2CC[C@H]1CN(Cc1cccnc1N)C2` was -49.1%; that for `CC(C)COCCNC1CCN(c2ccccn2)CC1` was 61.2%. The value for `Cn1ccc(C(=O)NC2CCC23CCN(Cc2nccs2)CC3)c1` (stereo not drawn) was -44.3%. For `CCCN(CCC)c1ncc(S(=O)(=O)c2ccccc2)c(N)n1`, the INHIBITION was -9.26%. With `Cc1nn(C)c(Cl)c1C1CCCN1CC(=O)NC1CCCC1` (stereo not drawn), the INHIBITION worked out at 13%.

Consider `CCOC(=O)C1CCN(C(=O)CN2CCCC2c2ccccc2C)CC1` (stereo not drawn), for which the INHIBITION is on record as 28.2%. As for `CN(C)CCNCC1(O)CCCN(Cc2cccc(F)c2F)C1=O` (stereo not drawn), the INHIBITION was -65.2%. The value for `NCC(c1ccc(Cl)cc1)N1CCc2sccc2C1` (stereo not drawn) was 66.5%. As to `O=C(CN1CCOc2ccc(Cl)cc21)NCCCn1ccnc1`, the INHIBITION is listed as -30.7%.
